KB-3-1 cytotox – kills parental KB-3-1 adenocarcinoma cells. 400,000 compounds, 1.4% hits. KB-3-1 viability, CellTiter-Glo ATP luminescence, 72 h. Potency, µM (doses to about 46.1 µM), usual class: cytotoxic; further: potency means the concentration at half of the fitted maximal effect; on the % scale 0 is the no-effect control and ±100 the full control effect; nearly all actives have a fitted effect of over 60% in size
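Using CellTiter-Glo luminescence, growth of non-resistant KB-3-1 adenocarcinoma cells is assessed 72 h after pin-tool compound addition at 37 °C. Normalized responses across the concentration series yield fitted curves.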
DRD3 antagonist – blocks the human D3 dopamine receptor; P35462; 360,000 compounds, 2.5% hits; D3R cells, DiscoveRx beta-arrestin luminescence, antagonist mode; active compounds read low; max response, negative = inhibition, %; in the data active means max response below about -50%; inconclusive means no clear call, values can overlap the other calls; further: on the % scale 0 is the no-effect control and ±100 the full control effect
Target sequence (P35462 whole entry, looked up): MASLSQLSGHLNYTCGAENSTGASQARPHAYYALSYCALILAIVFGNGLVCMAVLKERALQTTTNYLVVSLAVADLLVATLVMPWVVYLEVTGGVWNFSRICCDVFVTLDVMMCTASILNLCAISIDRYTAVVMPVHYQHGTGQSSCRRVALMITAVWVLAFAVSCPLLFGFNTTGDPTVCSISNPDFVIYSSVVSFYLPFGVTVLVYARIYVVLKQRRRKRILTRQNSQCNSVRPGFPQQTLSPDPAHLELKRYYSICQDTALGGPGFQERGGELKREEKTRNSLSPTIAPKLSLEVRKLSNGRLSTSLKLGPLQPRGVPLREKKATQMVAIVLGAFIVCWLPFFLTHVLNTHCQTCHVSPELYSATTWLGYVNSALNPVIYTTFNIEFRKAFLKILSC
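Cells expressing the human receptor were seeded at 1500 cells/well, incubated overnight at 37 degrees C in 5% CO2, then exposed to library compounds with dopamine controls for 90 minutes at 37 degrees C before luminescent detection.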
DRD3 agonist – D3 dopamine receptor (human) agonism; 410,000 compounds, 0.58% hits; AID 652048; P35462; max activation, %; D3R DiscoveRx beta-arrestin cells, luminescence, 90 min; in the data active means max activation above about 30%; further: 0% is about no effect
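Agonist-mode cell screen: cells plated at 1500/well and incubated overnight at 37 °C, then exposed to library compounds for 90 min at 37 °C. Detection reagent was added for 30–60 min at room temperature, and luminescence was read.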
SW480 rereplic – DNA re-replication induction in SW480 cells | Potency, µM (titrated, usually from 46.1 µM), inactives show at the top dose re-replication activation, most hits filed as activators | AID 624297 | 340,000 compounds, 1.8% hits | SW480 DNA re-replication, Hoechst DNA content imaging, 48 h; further: potency means the concentration at half of the fitted maximal effect; % of control where 0% means no effect; nearly all actives have a fitted effect of over 55% in size
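Image-based DNA-content assay: after two days of treatment, nuclei were labelled with the DNA dye Hoechst and imaged, and hits were compounds raising the count of nuclei showing high fluorescence intensity.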
MCF10A rerep – induces DNA re-replication in MCF 10a normal breast cells | MCF 10A DNA re-replication, Hoechst nuclear intensity, 48 h | Potency, µM (series often up to 46.1 µM), for inactives: at the highest dose activity, positive = re-replication, actives largely listed as activators | 350,000 compounds, 2.9% hits | AID 624296; further: potency means the concentration at half of the fitted maximal effect; % of control where 0% means no effect; nearly all actives have a fitted effect of over 50% in size
KB-V1 MDR tox – kills drug-selected multidrug resistant KB-V1 cells; KB-V1 MDR cells viability, CellTiter-Glo, 72 h; Potency, µM (top dose mostly 46.1 µM), most hits filed as cytotoxic; 400,000 compounds, 3.4% hits; further: potency means the concentration at half of the fitted maximal effect; on the % scale 0 is the no-effect control and ±100 the full control effect; nearly all actives have a fitted effect of over 60% in size
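Readout: CellTiter-Glo luminescence, 10 min after addition. Cells: KB-V1 MDR subline, 72 h at 37 degrees C with compound. Analysis: corrected, normalized data fitted to concentration-effect curves.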
Numbers without * were called inactive; i = inactive; ? = inconclusive; · = not tested or not shown; ! = a repeat was not active. In the library only some 8.9% were active in any assay of this set; here they are far more common. Unless noted, the call rests on the fitted dose curve; in most records, active means well fitted curve in the direction sought with a large enough effect; inconclusive means small, poorly fitted or top-dose-only effect, or another doubt; inactive means no such curve, though single readings can be large; an effect the other way counts as inactive or inconclusive.

SMILES	KB-3-1 cytotox	DRD3 antagonist	DRD3 agonist	SW480 rereplic	MCF10A rerep	KB-V1 MDR tox
O=C(CN1C(=O)c2cccc3cccc1c23)N1CCN(c2ccccc2)CC1	i	-17.1	-1.1	?	23.1µM*	i
Cc1ccc(NC(=O)Cn2c(=O)oc3cc(S(=O)(=O)NCc4ccccc4)ccc32)cc1	i	·	3.3	·	·	i
CC(=O)c1ccc(Nc2nc3ccccc3nc2NS(=O)(=O)c2cccs2)cc1	?	-18.8	9.3	-5.6%	14.6µM*	?
O=C(CCN1CCN(c2ccccc2)CC1)Nc1ccc2c(c1)OCO2	i	?	25.8	1.1%	2.9%	i
C=CC(C)(C)c1[nH]cnc1/C=C1\NC(=O)C(C(C)C)NC1=O (stereo unspecified)	5.8µM*	1.1	1.2	?	?	i
Cc1ccc(C)c(N2CCN(C(=O)CCc3nc(-c4ccccc4Cl)no3)CC2)c1	i	104.8	50.0*	-17.0%	?	i
CC1(C)NC(=O)N(c2ccc([N+](=O)[O-])c(C(F)(F)F)c2)C1=O	i	16.0	36.4*!	-5.9%	-2.0%	i
Cc1c(C(=O)N(C)C)sc2c1c(=O)n(-c1ccc(Cl)c(Cl)c1)c(=O)n2Cc1ccc(F)cc1	·	·	3.6	·	·	·
COc1ccc(-c2oc3ccccc3c2C#Cc2cncn2C)cc1	i	0.0	16.2	?	18.4µM*	?
CC(=O)Nc1ccccc1N(CC(O)Cn1c2ccccc2c2ccccc21)S(=O)(=O)c1ccc(C)cc1 (stereo unspecified)	i	3.8	10.4	23.1µM*	?	?
Cc1cc(C)c(C(=O)COC(=O)c2cc([N+](=O)[O-])ccc2N2CCOCC2)cc1C	i	23.4	-4.5	-2.7%	4.2%	18.4µM*
CCOC(=O)c1[nH]c(C)c(C(=O)NCCc2ccc(OC)cc2)c1C	i	8.8	3.9	-0.7%	?	14.6µM*
O=C(c1ccc2c(c1)N(Cc1ccccc1F)C(=O)c1ccccc1S2=O)N1CCC(Cc2ccccc2)CC1 (stereo unspecified)	i	·	-2.2	·	·	i
Cc1nn(Cc2ccccc2Cl)c2sc(C(=O)Nc3nccs3)cc12	i	-9.1	31.8*	3.3%	13.5%	i
Cc1csc2sc(-c3ccnc(SCC(=O)NCc4ccccc4)n3)c(C)c12	?	-1.1	-11.7	18.4µM*	?	5.8µM*
Fc1cc(F)c2ncc3c(-c4ccccc4)nn(-c4cccc(Cl)c4)c3c2c1	i	·	-11.7	·	·	?
O=C(N/N=C/c1ccc([N+](=O)[O-])o1)c1cn(-c2ccccc2)nc1-c1ccc(Cl)cc1	i	5.2	3.6	?	?	i
COc1cccc(N2CC(=O)Nc3c(oc4nc(-c5ccccc5)cc(C)c34)C2=O)c1	i	-23.1	-5.4	0.3%	4.7%	i
Cc1ccc(S(=O)(=O)NN=C2CC3CCC2(C)C3(C)C)cc1 (stereo unspecified)	i	5.2	9.2	1.2%	10.6%	i
COc1ccc(CN2CCC(C(N)=O)CC2)cc1OCc1ccccc1	i	-4.1	-10.1	3.4%	-0.1%	i
C=C1C(=O)OC2C1CCC(C)C1C=CC(=O)C12C (stereo unspecified)	?	?	-8.5	6.51µM*	2.06µM*	?
CSc1nc(-c2ccccc2)nc(SC)c1C(C)=O	i	38.5	-0.9	-13.6%	10.4%	?
O=C(NCCCN1CCC(Cc2ccccc2)CC1)C1CCC(=O)N1C1CCCC1 (stereo unspecified)	i	-118.2*	-10.0	-18.3%	14.5%	?
O=C(NC1CCN(Cc2ccccc2)CC1)C12CC3CC(CC(C3)C1)C2	i	-87.6*	-9.3	0.1%	6.8%	25.9µM*
O=C(CCc1ccc(O)c(O)c1)NNC(=S)Nc1ccc(Br)cc1Cl	i	?	37.3*	-4.5%	6.8%	i
SMILES	KB-3-1 cytotox	DRD3 antagonist	DRD3 agonist	SW480 rereplic	MCF10A rerep	KB-V1 MDR tox
COc1ccc(CNC(=O)CN2N=C(c3ccc(Cl)cc3)CCC2=O)cc1	·	·	-1.3	·	·	·
CN(C1CCCCC1)S(=O)(=O)c1ccc(C(=O)N2CCN(c3nc4ccccc4s3)CC2)cc1	i	-3.3	-1.9	-3.6%	9.6%	2.59µM*
CCN(CC)c1ccc(N=Cc2cc(Br)ccc2O)cc1	?	-20.2	-8.0	10.3µM*	?	i
CCC(=O)NS(=O)(=O)c1ccc(-c2c(-c3ccccc3)noc2C)cc1	·	·	5.4	·	·	·
CN(C)c1ccc(NC(=O)CSC2=Nc3ccccc3C3=NC(CC(=O)NCc4ccc5c(c4)OCO5)C(=O)N23)cc1 (stereo unspecified)	i	·	-13.5	·	·	i
Cc1ccccc1C(=O)c1cccn1CC(=O)NCCCN1CCc2ccccc2C1	i	-50.8*	-10.1	1.5%	?	i
C=CCN1C(=O)C(CC(=O)O)SC1=Nc1ccc(C)cc1 (stereo unspecified)	i	1.2	5.8	-19.3%	2.59µM*	i
CNC(=S)NN=C(C)CCCC(C)=NNC(=S)NC	?	-0.7	3.1	0.411µM*	0.9%	i
CCOC(=O)c1c(C)c(C(=O)NCc2ccc(Cl)cc2)c(C)n1CC	i	·	-15.3	·	·	?
CC(C)Cc1ccc(S(=O)(=O)N2CCC(c3ccncc3)CC2)cc1	?	·	-16.1	·	·	i
COc1ccc2c(c1)c(=O)c(S(=O)(=O)c1ccc(Cl)cc1)cn2Cc1cc(C)ccc1C	i	·	5.4	·	·	i
CC(Oc1ccc(Cl)cc1Cl)C(=O)NC1CCSC1=O (stereo unspecified)	i	-75.5*	-5.8	-3.2%	2.5%	i
CCc1ccc(NC(=O)C(NS(=O)(=O)c2cccs2)C(C)C)cc1 (stereo unspecified)	i	·	-3.9	·	·	i
CCn1cc(S(=O)(=O)c2ccc(OC)cc2)c(=O)c2cc(F)c(N3CCC(C)CC3)cc21	i	·	7.0	·	·	?
CCN1c2ccccc2-c2nc(SCC(=O)NCc3ccccc3)ncc2S1(=O)=O	i	·	-13.0	·	·	i
O=S(=O)(O)c1cc(O)c2c(O)c(N=Nc3cc(Cl)ccc3O)c(S(=O)(=O)O)cc2c1	14.6µM*	-61.5*	-23.0	21.9%	-3.0%	?
COc1ccc(S(=O)(=O)N(CC(=O)Nc2ccccc2Br)Cc2ccccc2)cc1	16.4µM*	·	20.2	·	·	?
Cc1ccc2nc(N3C(=O)CNC3=S)sc2c1	?	-15.5	-11.4	?	18.4µM*	?
C/C(CC(=O)NC1CCCCCC1)=N\NC(=O)c1cnccn1	i	-15.6	-15.1	0.517µM*	-3.1%	i
Cc1cc(C)c(Cn2c(CCNC(=O)c3ccco3)nc3ccccc32)c(C)c1	i	·	-0.1	·	·	i

High-throughput results (PubChem BioAssay)
